# In the library only some 6.5% were active in any assay of this set; here they are far more common.
# A340 absorber – compound absorbs light at 340 nm; compound absorbance at 340 nm, fold over control; fold change at 10 µM; AID 708; 65,000 tested, under 10 active;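 active = at 10 µM dose, initial 340 nm absorbance at least 2 fold that of control wells; inactive = change under 2 fold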;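 note: initial absorbance extrapolated from kinetic A340 decline of NADH oxidation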
# Fluor 339 460 – intrinsic fluorescence of library compounds, ex339/em460 – biochemical, MLSMR library, data from DPM-DC assay, artefact control, profiling panel; compound autofluorescence, ex339/em460 nm, NADH buffer; stronger effect = higher value; 1 = no-compound wells, NADH background; fluorescence fold increase at 10 µM; 65,000 compounds, 5.5% hits; AID 709;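 active = at 10 µM, mean starting fluorescence two-fold or more over control wells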;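 note: signal is the first read of a kinetic run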
# Spn MK inh – inhibitors of Streptococcus pneumoniae mevalonate kinase | AID 555 | inhibition, % at 10 µM | purified MK, PK/LDH-coupled NADH absorbance 340 nm | 65,000 compounds, 0.48% hits;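 active = ranked among the strongest by inhibition in the single 10 µM screen, a fixed top-ranked set picked for dose follow-up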
# DPM-DC inhibit – S. pneumoniae DPM-DC inhibition; purified DPM-DC, PK/LDH coupled NADH fluorescence; calls only at 10 µM; 65,000 compounds, 0.49% hits; AID 556;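 active = the 320 compounds with the highest percent inhibition in the single-dose primary screen, excluding strongly autofluorescent ones, cut at about 32% in these data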;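 note: kinetic rate of NADH fluorescence loss reporting ADP formed by the decarboxylase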
# Spn PMK inh – S. pneumoniae PMK inhibition; purified PMK, PK/LDH-coupled NADH absorbance 340 nm; inhibition, % at 10 µM; 65,000 compounds, 0.49% hits; AID 539;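 active = top-ranked compounds by inhibition in the single 10 µM screen, taking a fixed number of the strongest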;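 note: 0% = full reaction with DMSO carrier and 100% = background rate without enzyme reaction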
# NADH coupling – inhibitors of enzymes used to reach an NAD/NADH endpoint | AID 774 | coupled PK/LDH NADH assays, four targets | IC50, µM (top dose mostly 10 µM), without a hit: at the top dose inhibition | 65,000 compounds, 0.02% hits;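 active = single-dose screening hits from any of four coupled enzyme assays that gave an IC50 when retested across doses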;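 note: the DPM-DC format reads NADH fluorescence rather than 340 nm absorbance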
# Starred values were filed as active, the others as inactive; i = inactive; x = no result given; + = active, no number.
SMILES,A340 absorber,Fluor 339 460,Spn MK inh,DPM-DC inhibit,Spn PMK inh,NADH coupling
CC1(C)NC(=O)N(CCCSc2ccc(Cl)cc2)C1=O,1.1,1.13,26.0,i,2.0,9.0%
CN1CCc2c(sc3nc(SCC(=O)N4CCOCC4)nc(N)c23)C1,1.17,2.22*,5.0,x,0.0,3.0%
CC(=O)N1CCCc2cc(S(=O)(=O)NC(C(=O)NCc3ccc(C)cc3)C(C)C)ccc21 (stereo unspecified),0.98,1.1,8.0,i,12.0,7.0%
Cc1c(Cl)cccc1Nc1ccccc1C(=O)O,1,1.01,5.0,i,10.0,2.0%
CCC1(C)Cc2nc3sc(C(=O)O)c(N)c3cc2CO1 (stereo unspecified),1.05,1.09,4.0,i,0.0,1.0%
CCn1c(COc2cccc(OC)c2)nnc1SCC(=O)Nc1cccc(OC)c1,0.99,1.08,4.0,i,18.0,7.0%
COc1cccc(/C=N/n2c(C)nc3ccccc32)c1OC,1.03,1.07,6.0,i,4.0,3.0%
Cc1ccccc1OCc1nnc2c3cnn(C)c3ncn12,1,1.09,1.0,i,6.0,2.0%
CC(C)(C)c1cc(CCC(=O)N2CCNCC2)c(C(C)(C)C)cc1O,0.98,1.01,7.0,i,0.0,2.0%
Cn1c(=O)c2c(-c3ccccc3)n(C3CCCCC3)cc2n(C)c1=O,1.01,1.41,13.0,i,31.0*,17.0%
Cn1ccnc1C(O)(c1nnc(-c2ccccc2)o1)C(F)(F)F (stereo unspecified),0.99,0.99,0.0,i,18.0,6.0%
COc1cc2nc3c4ccccc4n(CC#N)c3nc2cc1OC,1.07,3.81*,8.0,x,7.0,8.0%
Cc1ccc2nc(NC(=O)c3cccs3)sc2c1,1.1,1.46,0.0,i,0.0,3.0%
COc1cc(-c2nc3ccccn3c2NCC2CCCO2)ccc1O (stereo unspecified),1.07,3.68*,0.0,x,15.0,8.0%
CN(C)C(=O)N1CCCC(C(=O)NCc2cccs2)C1 (stereo unspecified),0.99,0.98,0.0,i,21.0,7.0%
OCCN(CCO)c1nc(N2CCCCC2)c2nc(N(CCO)CCO)nc(N3CCCCC3)c2n1,1,2.25*,4.0,x,2.0,3.0%
COC(=O)Cc1c(C)c2ccc(OCC(C)=O)c(C)c2oc1=O,1.12,3.79*,6.0,x,8.0,7.0%
Cc1cc2n(n1)C(c1sccc1C)Nc1c(C)cccc1-2 (stereo unspecified),1.02,2.06*,5.0,i,6.0,4.0%
COc1ccc(N2CCN(Cc3cc(=O)oc4c3ccc3ccccc34)CC2)cc1,1.03,1.11,10.0,i,7.0,6.0%
O=C(Nc1ccc(-c2nc3ccccc3o2)cc1)C1CCCO1 (stereo unspecified),1.12,2.08*,7.0,i,0.0,6.0%
CCc1nc(NCC(C)C)c(C#N)c2c1COC(C)(C)C2,1.03,2.15*,0.0,x,7.0,4.0%
CCOc1ccc(OCc2ccc(C(=O)OCc3ccccn3)o2)cc1,1,0.89,7.0,i,7.0,9.0%
Cc1cc(C)c(C#N)c(SCC(=O)Nc2nnc(-c3ccccc3)s2)n1,1.08,2.12*,8.0,x,0.0,4.0%
CN1CCN(c2ccc(Cl)cc2NS(=O)(=O)c2ccccc2Cl)CC1,1,0.95,0.0,i,14.0,10.0%
CCOc1ccccc1CNc1ccc(N2CCOCC2)c(C(=O)O)c1,1.04,2.17*,3.0,i,0.0,5.0%
SMILES,A340 absorber,Fluor 339 460,Spn MK inh,DPM-DC inhibit,Spn PMK inh,NADH coupling
CN1CCN(c2nc(-c3ccccc3)c3cc(Cl)ccc3n2)CC1,0.97,1.79,14.0,i,1.0,5.0%
Cc1ccc(-c2nnc3sc(-c4ccncc4)nn23)cc1,1.06,1.11,5.0,i,8.0,7.0%
CCOC(=O)Cc1csc(NC(=O)CSc2ncnc3c2cnn3-c2ccccc2Cl)n1,1,1.12,2.0,i,0.0,1.0%
O=S(=O)(NCc1ccncc1)c1ccc(Br)s1,1.08,1.09,3.0,i,0.0,1.0%
COc1ccc(OCC(=O)N2CCN(C(=O)COc3ccc(Br)cc3)CC2)cc1,0.96,0.98,0.0,i,16.0,4.0%
COc1ccc2cc(CN(CCCN3CCOCC3)Cc3nnnn3C3CCCCC3)c(=O)[nH]c2c1,1.11,1.23,6.0,i,1.0,4.0%
COc1cc(NC(=O)c2cc3c(=O)n(C)c4ccccc4c3n2C)cc(OC)c1OC,1.07,2.03*,8.0,x,0.0,4.0%
Cc1ccc(-c2nc3ccccc3o2)cc1NC(=O)c1ccc2c(c1)OCO2,1.04,1.77,8.0,i,6.0,6.0%
Cc1oc2cc(O)ccc2c(=O)c1N1C(=O)c2ccccc2C1=O,1.14,1.79,4.0,+,0.0,13.0%
CCOC(=O)CNC(=O)Nc1nnc(-c2ccc(OCC)cc2)o1,1,1.47,4.0,i,28.0*,7.0%
O=C(Nc1ccc2oc(-c3cccnc3)nc2c1)c1cccnc1,1.05,1.6,5.0,i,19.0,8.0%
CCN(CC)C(=O)C1CCCN(Cc2ccc(OC)c(C)c2)C1 (stereo unspecified),1.09,1.1,51.0*,i,0.0,17.0%
Cn1cnnc1SCC(=O)Nc1sc2c(c1C(N)=O)CCC2,1.06,1.07,2.0,i,8.0,4.0%
COC(=O)c1oc2nc(C)cc(C)c2c1N,1.05,3.86*,0.0,x,4.0,2.0%
Clc1ccc(COn2nnc3ccccc32)c(Cl)c1,1.06,1.09,7.0,i,6.0,4.0%
CCOC(=O)CCn1c2nc(C)cc(C)c2c(=O)n1-c1ccccc1,1.06,4.48*,3.0,x,64.0*,34.0%
Cc1nc2ccc3nc(NC(=O)c4ccco4)sc3c2s1,1.2,1.29,1.0,i,30.0*,12.0%
CCN(CC)c1ncnc2sc(C(=O)N3CCN(c4ccccc4)CC3)c(C)c12,1.02,1.07,0.0,i,11.0,4.0%
CCn1c2ccccc2c2nc3cc(OC)c(OC)cc3nc21,1.07,2.67*,x,+,11.0,26.0%
COc1ccc(NC(=O)c2oc3ccccc3c2NC(=O)c2ccco2)c(OC)c1,1.07,5.06*,0.0,x,9.0,5.0%
CCN(CC)CCCN1C(=O)C(O)=C(C(C)=O)C1c1ccc(OC)cc1OC (stereo unspecified),1.06,1.04,9.0,i,8.0,6.0%
CCC(C)(C)n1nnnc1C(c1cc2cc3c(cc2[nH]c1=O)OCO3)N1CCN(C)CC1 (stereo unspecified),1.13,3.78*,1.0,x,20.0,11.0%
CCc1c(C)nc(SCC(=O)CC(=O)OC(C)C)c(C#N)c1C,1,2.16*,12.0,i,11.0,11.0%
O=C(Nn1c(C2CC2)nc2ccccc2c1=O)c1ccco1,0.99,1.03,0.0,i,55.0*,6.0%
CS(=O)CSc1nc2c(cc1C#N)CCCC2 (stereo unspecified),0.97,1.11,5.0,i,9.0,5.0%
CCC(C)Nc1nc(OC)nc(N(C)C#N)n1 (stereo unspecified),1.03,1.04,2.0,i,1.0,1.0%

# Bioassay records deposited in PubChem BioAssay by SRMLSC.
